From PubChem
Most compounds without a hit are left out; they make up all but 12% or so of the library.
PI5P4K alpha inh: blocks human PI5P4K alpha kinase activity. max response, %. P48426. PI5P4Kalpha enzyme, ADP-Glo luminescence, 60 min; active compounds read low. 1.2% of 330,000 active; active = max response of -50% or lower; inconclusive = between -30% and -50%; inactive = -30% or higher; also: value at the top dose of about 77 µM; % is scaled to controls: 0 for no effect and ±100 for the full control effect
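ADP-Glo luminescence end-point read after a 60 min room-temperature kinase reaction of PI5P4Kalpha plus substrate, initiated with ATP at 5 microM final. Buffer: 0.038 M HEPES pH 7.4, EGTA, 0.1% CHAPS, 5% DMSO.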
BAZ2B inh: blocks human BAZ2B; AlphaScreen BAZ2B-H3K14Ac peptide displacement; Potency, µM (highest dose often 114 µM), inactives show at the top dose activity change, negative = inhibition, hits mostly inhibitors; 4.4% of 360,000 active; AID 504333; also: potency is read from the fitted curve at half-maximal effect; % is scaled to controls: 0 for no effect and ±100 for the full control effect; nearly all actives have a fitted effect of over 60% in size
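AlphaScreen luminescence quantifies BAZ2B engagement of H3K14Ac peptide; the protein and biotinylated peptide are both at 50 nM final, buffer PBS pH 7.4 with 0.01% Tween-20, all steps at room temperature.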
HP1b binding inh: blocks HP1-beta chromodomain binding to methylated histone tails. 0.56% of 390,000 active. AID 540317. AlphaScreen HP1-beta / biotin-H3K9me3 peptide binding. P83916. Potency, µM (titrated, usually from 114 µM), inactives show top-dose activity change, negative = inhibition, hits mostly inhibitors; also: potency is read from the fitted curve at half-maximal effect; nearly all actives have a fitted effect of over 70% in size
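AlphaScreen: HP1-beta (50 nM) preformed 30 min with biotin-H3(1-18)K9me3 peptide (50 nM) in PBS pH 7.4, 0.01% Tween-20. Compound added for 30 min at RT, then streptavidin donor/nickel chelate acceptor beads (10 ug/mL) for 30 min.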
PLK1 PBD block: blocks phosphopeptide binding to human PLK1 polo-box domain. Potency, µM, without a hit: max response, negative = inhibition, usual class: inhibitors. AID 720504. Plk1 PBD binding of FITC phosphopeptide, fluorescence polarization. P53350. 2.8% of 360,000 active; also: potency is read from the fitted curve at half-maximal effect; series mostly up to about 57 µM; % is scaled to controls: 0 for no effect and ±100 for the full control effect; nearly all actives have a fitted effect of over 65% in size
G9a block: inhibitors of human histone lysine methyltransferase G9a; AID 504332; 8.8% of 350,000 active; Q96KQ7; Potency, µM (titrated, usually from 102 µM), for inactives: at the top dose activity, negative = inhibition, actives largely listed as inhibitors; G9a H3K9 monomethylation, AlphaScreen, 2 h; also: potency is read from the fitted curve at half-maximal effect; % is scaled to controls: 0 for no effect and ±100 for the full control effect; nearly all actives have a fitted effect of over 75% in size
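Methyltransferase reactions run at room temperature for 2 h (20 nM enzyme, 500 nM biotin-H3K9 peptide, 20 uM SAM) after a 15 min compound preincubation; product detected by AlphaScreen beads and anti-H3K9me1 antibody.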
JMJD2A Tudor inh: blocks the human JMJD2A Tudor domain; AlphaScreen JMJD2A-Tudor / H3K4me3 peptide binding; Potency, µM (highest dose often 114 µM), inactives show at the top dose activity change, negative = inhibition, hits mostly inhibitors; 4.4% of 390,000 active; also: potency is read from the fitted curve at half-maximal effect; % is scaled to controls: 0 for no effect and ±100 for the full control effect; nearly all actives have a fitted effect of over 50% in size
Target sequence (O75164 whole entry, looked up, the tested form may be a part): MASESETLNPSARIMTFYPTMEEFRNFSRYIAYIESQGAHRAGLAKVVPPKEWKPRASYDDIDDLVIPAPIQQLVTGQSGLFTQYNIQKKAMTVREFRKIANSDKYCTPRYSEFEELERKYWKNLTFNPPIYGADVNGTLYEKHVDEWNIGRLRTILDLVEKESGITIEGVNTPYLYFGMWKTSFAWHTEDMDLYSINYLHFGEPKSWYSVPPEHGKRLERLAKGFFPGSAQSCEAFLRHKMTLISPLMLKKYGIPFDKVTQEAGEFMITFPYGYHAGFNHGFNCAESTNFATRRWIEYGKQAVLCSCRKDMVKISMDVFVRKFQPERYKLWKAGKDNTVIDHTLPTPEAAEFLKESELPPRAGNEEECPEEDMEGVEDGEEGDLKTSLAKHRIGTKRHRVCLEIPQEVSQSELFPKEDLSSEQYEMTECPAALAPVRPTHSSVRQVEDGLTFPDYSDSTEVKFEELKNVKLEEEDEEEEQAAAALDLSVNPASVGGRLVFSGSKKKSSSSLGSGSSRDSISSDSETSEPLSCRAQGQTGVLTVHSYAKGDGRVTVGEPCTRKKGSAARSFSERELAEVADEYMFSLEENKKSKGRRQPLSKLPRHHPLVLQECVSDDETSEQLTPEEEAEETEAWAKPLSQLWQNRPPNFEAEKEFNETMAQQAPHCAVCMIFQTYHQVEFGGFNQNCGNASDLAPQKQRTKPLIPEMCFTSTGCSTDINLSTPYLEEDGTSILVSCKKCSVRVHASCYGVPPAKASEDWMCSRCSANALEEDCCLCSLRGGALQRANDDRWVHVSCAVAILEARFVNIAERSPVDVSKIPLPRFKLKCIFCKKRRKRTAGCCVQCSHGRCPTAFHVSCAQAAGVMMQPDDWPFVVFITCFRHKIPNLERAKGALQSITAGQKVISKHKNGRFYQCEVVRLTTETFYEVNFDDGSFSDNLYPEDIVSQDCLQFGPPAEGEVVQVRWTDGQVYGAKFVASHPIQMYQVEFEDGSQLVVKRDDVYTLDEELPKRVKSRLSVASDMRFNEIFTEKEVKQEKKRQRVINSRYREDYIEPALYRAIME
Starred values were filed as active, the others as inactive; ? = inconclusive; . = no result shown; ! = not confirmed by another sample; [ ] = dose if it differs, or a comment. Unless noted, calls follow the shape of the dose curve; as a rule, active = well fitted curve in the direction sought with a large enough effect; inconclusive = small, poorly fitted or top-dose-only effect, or another doubt; inactive = no such curve, though single readings can be large; an effect the other way counts as inactive or inconclusive.

SMILES | PI5P4K alpha inh | BAZ2B inh | HP1b binding inh | PLK1 PBD block | G9a block | JMJD2A Tudor inh
COc1ccc(-c2cn(-c3ccccc3)c(=S)[nH]2)cc1OC | -25 | ? | -6% | 21µM* | 8.9µM* | -33%
Cc1ccc(C(=O)Nc2ccc(C(=O)N/N=C/c3cccnc3)cc2)cc1 | 6 | -34% | ? | -1% | 79µM* | ?
Cc1cc(NCCCCO)n2c(nc3ccccc32)c1C#N | . | ? | 11% | -8% | 2%[59 µM] | -6%
CCN(CC)Cc1c(C(=O)N/N=C/c2c(Cl)cccc2Cl)nnn1-c1nonc1N | 5 | -7% | 30% | -1% | 1% | -1%
COc1ccc2[nH]c(C(=O)N3CCC(CO)(Cc4cccc(C(F)(F)F)c4)CC3)c(C)c2c1 | 19 | -38% | 11% | 4% | 79µM* | -29%
Cc1c(NC(=O)COC(=O)COc2ccc(Nc3ccccc3)cc2)c(=O)n(-c2ccccc2)n1C | -10 | ? | -10% | -9% | 50µM* | -31%
CCCCn1c(N)c(N(CCOC)C(=O)C(C)N2C(=O)c3ccccc3C2=O)c(=O)[nH]c1=O (stereo unspecified) | -1 | -4% | 12% | 5% | 2%[0.501 µM] | -14%
CC1=NNC(=O)/C1=C\c1cn(-c2ccccc2)nc1-c1ccc(F)cc1 | -13 | -38% | -4% | 1.5µM* | 10µM* | -32%
CCOC(=O)CSc1nc(N)c(C#N)c(-c2ccc(OC)cc2)c1C#N | -64* | 7% | 58% | -20% | 50µM* | 6%
CCn1c(/C=C/c2cc[n+](C)cc2)nc2ccccc21 | 2 | ? | 8% | -22% | 35µM* | ?
CCCN1CCC(NC(=O)Nc2ccc(Br)cc2)CC1 | -2 | 30% | 27% | -4% | 35µM* | -18%
CC1=NNC(=O)c2ccccc2O1 | 3 | 50µM* | 27% | -13% | -137%[59 µM] | 5µM*
CC(C)(C)OC(=O)N/N=C\c1cccnc1 | 13 | -31% | 3% | -21% | 1.3µM* | -15%[11.4 µM]
COc1ccc(OC)c(C2/C(=C(\O)c3ccc(OC)c(Cl)c3)C(=O)C(=O)N2CCN(C)C)c1 (stereo unspecified) | 4 | -35% | 26% | -3% | 2%[12.7 µM] | -28%
COc1cc(NC(=O)c2noc3c2CCC3)c(OC)cc1Cl | . | 50µM* | ? | ? | ? | 45µM*
COc1ccc2c(c1)c(C(C)=O)c(C)n2C | 5 | -21% | 23% | -8% | 22% | -5%
COc1ccc(S(=O)(=O)Cc2ccc(C(=O)N3CCc4ccccc4C3)o2)cc1 | -26 | -3% | 48% | -5% | ? | ?
CSc1ccc(NC(=O)C2CCN(c3ncccn3)CC2)cc1 | . | 25% | 87% | . | 22%[59 µM] | -11%
Cc1cc(C)c[n+](C(C)C(=O)c2ccc(-c3ccccc3)cc2)c1 (stereo unspecified) | 2 | -7% | 34% | -9% | 2%[59 µM] | 4%[57.1 µM]
CCN1CCN(c2nc3sc4c(c3c(=O)n2-c2ccc(OC)cc2)CCCCC4)CC1 | . | ? | -6% | -5% | ? | ?
COc1ccc(/C=C2\SC(=O)N(CCC(=O)N3CCN(C)CC3)C2=O)cc1 | 3 | -6% | 23% | -1% | 4% | -8%
Cc1c(C(c2cccc(Br)c2)c2c(C)n(C)n(-c3ccccc3)c2=O)c(=O)n(-c2ccccc2)n1C | 0 | -16% | 12% | -11% | ? | -7%
COc1ccc(-c2[nH]c(-c3cccc(OC)c3)nc2SCC(=O)NC2CCCC2)cc1 | -11 | ? | 18% | -7% | 79µM*! | ?
COc1ccc(NC(=S)N2CCN(S(=O)(=O)c3ccc(F)cc3)CC2)cc1 | -2 | -13% | 45% | -8% | . | -26%
CCC(=O)c1ccc(OCC(=O)Nc2nc(-c3cccnc3)cs2)cc1 | -24 | -10% | 6% | ? | 40µM* | ?
Cc1cc2occ(CC(=O)NCc3cccs3)c2cc1C(C)C | 4 | 3% | 22% | -13% | -13%[59 µM] | -7%
CCSc1nnc(NC(=O)CSc2nnc(Cc3cccn3C)n2CCc2ccccc2)s1 | . | ? | 29% | -11% | 3%[12.7 µM] | -16%
